Data reported in the supplement of paper PMC10849652.
Targets with a hit are over-represented here; the source holds about 7,900 in all. About 0.6% of all pairs of compound and target were hits.

What was measured:
Assay in all cases: log2 fold change, soluble protein after heating vs DMSO (PISA); higher = thermal stabilisation; K562 cells, 10 uM, 30 min; active = over 0.2 and 3.5 SD of the protein, either way, in both replicates (recomputed)
[1] = compound: C1COCCN1CCN2C3=CC=CC=C3N=C2NC(=O)C4=CC(=CC=C4)[N+](=O)[O-] [IRAK-1-4 Inhibitor I]
Summary of the method: (§1)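 Values are thermal stability changes relative to control samples and are taken from duplicates. They are stated as log2 fold changes. Before quantification by TMTpro 16plex LC-MS/MS with equalised channel sums, K562 cells at 2×10^6 cells/mL were treated with 10 μM compound for 30 min, heated in aliquots for 3 min across 48°C-58°C, pooled, extracted in PBS with 0.5% NP-40 at 4°C, and centrifuged at 21,000xg for 90 min to give the soluble supernatant.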

[2] = compound: C=CC(=O)N1CCC[C@@H](n2nc(-c3ccc(Oc4ccccc4)cc3)c3c(N)ncnc32)C1 [ibrutinib]
Summary of the method: as §1

[3] = compound: CC(=O)c1cnc2ccc(-c3cc(Cl)c(O)c(Cl)c3)nc2c1N[C@H]1CC[C@H](CN(C)C)CC1
Summary of the method: as §1

[4] = compound: CC(C)(C)Cn1c(N)nc2ccc(-c3[nH]c(C(C)(C)C)nc3-c3ccc(F)cc3)nc21 [ralimetinib]
Summary of the method: as §1

[5] = compound: CC(C)(O)CC(=O)NCCn1ccc2ncnc(Nc3ccc(Oc4cccc(C(F)(F)F)c4)c(Cl)c3)c21
Summary of the method: as §1

[6] = compound: CC(C)C1=C2N=C(C=C(N2N=C1)NCC3=CC=CC=C3)NCCCCCCN
Summary of the method: as §1

[7] = compound: CC(C)C[C@@H](C=O)NC(=O)[C@H](CC(C)C)NC(=O)[C@H](CC(C)C)NC(=O)OCc1ccccc1
Summary of the method: as §1

[8] = compound: CC(C)N(C[C@H]1O[C@@H](n2cnc3c(N)ncnc32)[C@H](O)[C@@H]1O)[C@H]1C[C@@H](CCc2nc3cc(C(C)(C)C)ccc3[nH]2)C1 [pinometostat]
Summary of the method: as §1

[9] = compound: CC1=C(C(CC(=O)N1)C2=CC=C(C=C2)C(F)(F)F)C(=O)NC3=C(C=C4C(=C3)C=NN4)F
Summary of the method: as §1

[10] = compound: CC1=C(C2=C(C=C1)C(=O)C3=CC=CC=C3N2CCCN)C
Summary of the method: as §1

Measured: log2 fold change

VWA3B isoform 6 (UniProt Q502W6)
UniProt Q502W6, sequence (Q502W6 whole entry, looked up): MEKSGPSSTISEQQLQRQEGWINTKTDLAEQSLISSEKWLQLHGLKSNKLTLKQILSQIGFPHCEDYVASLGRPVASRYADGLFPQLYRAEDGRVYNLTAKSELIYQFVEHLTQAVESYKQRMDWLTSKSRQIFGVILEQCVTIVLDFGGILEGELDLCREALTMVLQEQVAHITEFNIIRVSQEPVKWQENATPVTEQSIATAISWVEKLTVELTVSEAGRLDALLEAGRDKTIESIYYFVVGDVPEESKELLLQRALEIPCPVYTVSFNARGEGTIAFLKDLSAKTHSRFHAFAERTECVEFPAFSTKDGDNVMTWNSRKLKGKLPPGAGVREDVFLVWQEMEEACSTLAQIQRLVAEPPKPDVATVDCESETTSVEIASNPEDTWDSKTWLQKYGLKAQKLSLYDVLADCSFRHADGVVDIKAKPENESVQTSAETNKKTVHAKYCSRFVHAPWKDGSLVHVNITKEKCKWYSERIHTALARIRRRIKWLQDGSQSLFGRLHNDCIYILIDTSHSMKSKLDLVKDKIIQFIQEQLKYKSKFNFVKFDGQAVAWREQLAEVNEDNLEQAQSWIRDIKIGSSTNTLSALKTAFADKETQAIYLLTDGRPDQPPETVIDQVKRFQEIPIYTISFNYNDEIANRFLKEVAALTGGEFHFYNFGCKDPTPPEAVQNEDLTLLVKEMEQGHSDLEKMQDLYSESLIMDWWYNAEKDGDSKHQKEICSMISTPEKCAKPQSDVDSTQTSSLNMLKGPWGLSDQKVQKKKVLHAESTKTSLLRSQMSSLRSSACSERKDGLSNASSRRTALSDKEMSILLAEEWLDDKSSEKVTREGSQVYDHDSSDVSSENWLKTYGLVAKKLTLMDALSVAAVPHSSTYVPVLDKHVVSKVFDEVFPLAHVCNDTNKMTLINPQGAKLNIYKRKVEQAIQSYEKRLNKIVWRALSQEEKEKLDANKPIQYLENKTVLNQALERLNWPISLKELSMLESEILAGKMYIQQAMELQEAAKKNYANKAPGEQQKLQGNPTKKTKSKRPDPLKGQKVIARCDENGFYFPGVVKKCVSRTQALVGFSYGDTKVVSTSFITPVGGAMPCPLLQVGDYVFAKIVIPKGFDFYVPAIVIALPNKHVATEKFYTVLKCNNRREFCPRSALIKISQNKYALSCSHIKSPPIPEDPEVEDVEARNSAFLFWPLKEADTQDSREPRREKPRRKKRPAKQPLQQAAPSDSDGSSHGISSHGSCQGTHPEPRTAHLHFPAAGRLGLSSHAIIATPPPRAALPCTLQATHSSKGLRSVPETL
inactive: [1] 0.043 | [2] -0.069 | [3] 0.013 | [4] -0.031 | [5] 0 | [6] -0.407 | [7] -0.256 | [8] 0.079 | [9] 0.257 | [10] 0.089

UTP3 (UniProt Q9NQZ2)
inactive: [1] -0.053 | [2] 0.072 | [3] 0.031 | [4] 0.021 | [5] 0.062 | [6] -0.062 | [7] 0.253 | [8] 0.159 | [10] -0.571

TNNC2 (UniProt P02585)
inactive: [1] 0.042 | [2] 0.012 | [3] 0.004 | [4] -0.068 | [5] 0 | [6] 0.116 | [7] 0.025 | [8] -0.067 | [9] -0.005 | [10] 0.114

WASHC2A (UniProt Q641Q2)
inactive: [1] -0.002 | [2] -0.013 | [3] 0.054 | [4] 0.013 | [5] 0.047 | [7] 0.025 | [8] 0.033 | [9] -0.004 | [10] -0.044
active: [6] -0.266

UBA52 (UniProt P62987)
inactive: [1] -0.098 | [2] 0.091 | [3] 0.21 | [4] 0.139 | [5] 0.107 | [6] 0.044 | [7] 0.147 | [8] 0.358 | [10] -0.532

XRCC6 (UniProt P12956)
inactive: [1] -0.046 | [2] -0.057 | [3] -0.12 | [4] -0.004 | [5] -0.124 | [6] -0.195 | [7] 0.074 | [8] -0.01 | [9] -0.001 | [10] -0.008

TRAPPC3 (UniProt O43617)
inactive: [1] 0.03 | [2] -0.032 | [3] -0.056 | [4] -0.083 | [5] -0.033 | [6] -0.105 | [7] 0.001 | [8] -0.029 | [9] 0.031 | [10] 0.008

TSG101 (UniProt Q99816)
UniProt Q99816, sequence (Q99816 whole entry, looked up): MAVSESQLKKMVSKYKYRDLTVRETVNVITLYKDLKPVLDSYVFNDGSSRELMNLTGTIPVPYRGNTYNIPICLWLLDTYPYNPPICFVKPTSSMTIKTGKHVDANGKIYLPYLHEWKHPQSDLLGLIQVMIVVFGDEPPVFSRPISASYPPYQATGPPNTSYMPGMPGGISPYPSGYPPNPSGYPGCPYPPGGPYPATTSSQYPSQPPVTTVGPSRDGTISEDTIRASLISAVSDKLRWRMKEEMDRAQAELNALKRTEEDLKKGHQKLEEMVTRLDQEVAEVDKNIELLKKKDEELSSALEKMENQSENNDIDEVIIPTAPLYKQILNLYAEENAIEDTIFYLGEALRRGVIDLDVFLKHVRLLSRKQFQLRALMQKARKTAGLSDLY
inactive: [1] 0.05 | [2] 0.004 | [3] -0.017 | [4] -0.005 | [5] -0.025 | [6] -0.146 | [7] 0.031 | [8] -0.003 | [9] 0.001 | [10] -0.012

TRIM44 (UniProt Q96DX7)
UniProt Q96DX7, sequence (Q96DX7 whole entry, looked up): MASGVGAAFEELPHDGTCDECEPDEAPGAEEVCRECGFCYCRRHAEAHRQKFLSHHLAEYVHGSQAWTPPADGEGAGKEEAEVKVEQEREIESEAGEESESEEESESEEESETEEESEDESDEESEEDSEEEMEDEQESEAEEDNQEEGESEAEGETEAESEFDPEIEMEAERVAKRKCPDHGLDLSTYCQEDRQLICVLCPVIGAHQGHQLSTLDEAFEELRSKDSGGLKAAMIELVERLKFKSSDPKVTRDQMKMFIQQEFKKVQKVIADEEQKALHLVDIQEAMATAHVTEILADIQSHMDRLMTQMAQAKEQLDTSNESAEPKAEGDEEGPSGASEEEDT
inactive: [1] 0.031 | [2] 0.018 | [3] 0.067 | [4] -0.094 | [6] -0.06 | [7] 0.061 | [8] -0.01 | [9] -0.007
active: [10] -0.327

UBE3B (UniProt Q7Z3V4)
inactive: [1] -0.182 | [2] -0.019 | [3] -0.068 | [4] -0.296 | [5] -0.154 | [7] 0.001 | [8] 0.239 | [9] -0.102 | [10] -0.188

WDR75 (UniProt Q8IWA0)
UniProt Q8IWA0, sequence (Q8IWA0 whole entry, looked up): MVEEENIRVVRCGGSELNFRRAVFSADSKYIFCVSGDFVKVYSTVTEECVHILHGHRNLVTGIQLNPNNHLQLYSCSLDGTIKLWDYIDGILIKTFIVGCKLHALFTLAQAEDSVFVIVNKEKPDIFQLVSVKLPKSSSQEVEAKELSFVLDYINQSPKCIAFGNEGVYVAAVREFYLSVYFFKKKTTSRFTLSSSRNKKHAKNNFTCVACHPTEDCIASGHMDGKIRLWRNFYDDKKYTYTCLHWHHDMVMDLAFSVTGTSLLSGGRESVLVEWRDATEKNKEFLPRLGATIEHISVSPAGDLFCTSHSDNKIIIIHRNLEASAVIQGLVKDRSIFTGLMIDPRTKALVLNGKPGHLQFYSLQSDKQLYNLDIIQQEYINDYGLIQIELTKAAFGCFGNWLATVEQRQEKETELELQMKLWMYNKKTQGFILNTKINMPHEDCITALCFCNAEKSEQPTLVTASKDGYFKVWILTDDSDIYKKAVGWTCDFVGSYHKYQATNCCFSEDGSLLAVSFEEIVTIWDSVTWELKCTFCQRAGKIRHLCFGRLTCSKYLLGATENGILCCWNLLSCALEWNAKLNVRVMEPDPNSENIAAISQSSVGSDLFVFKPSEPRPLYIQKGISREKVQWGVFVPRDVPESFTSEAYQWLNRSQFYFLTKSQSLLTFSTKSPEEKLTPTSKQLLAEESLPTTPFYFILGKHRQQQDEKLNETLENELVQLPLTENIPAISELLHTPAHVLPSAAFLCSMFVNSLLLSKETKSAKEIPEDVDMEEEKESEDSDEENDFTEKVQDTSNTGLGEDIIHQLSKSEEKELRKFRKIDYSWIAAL
inactive: [1] -0.081 | [2] -0.026 | [3] -0.196 | [4] 0.189 | [5] 0.012 | [7] 0.178 | [8] 0.197 | [9] 0.058 | [10] 0.402

WDR11 (UniProt Q9BZH6)
inactive: [1] 0.009 | [2] -0.112 | [3] -0.01 | [4] -0.068 | [5] -0.018 | [6] -0.056 | [7] -0.047 | [8] 0 | [9] 0.069 | [10] 0.065

VKORC1 (UniProt Q9BQB6)
inactive: [1] -0.056 | [2] 0.024 | [3] -0.033 | [4] -0.052 | [6] -0.306 | [7] -0.029 | [8] 0.092 | [9] 0.007 | [10] 0.049

TMEM164 (UniProt Q5U3C3)
inactive: [1] 0.057 | [2] -0.036 | [3] -0.088 | [5] -0.025 | [6] -0.309 | [8] -0.073 | [9] -0.08 | [10] 0.066

UHRF1BP1L (UniProt A0JNW5)
active: [6] 0.242
inactive: [1] 0.018 | [2] -0.051 | [3] -0.076 | [4] -0.009 | [5] 0.193 | [7] -0.004 | [8] 0.03 | [9] -0.027 | [10] -0.019

TOMM20 (UniProt Q15388)
active: [6] -0.343
inactive: [1] 0.006 | [2] 0 | [3] 0.003 | [4] -0.017 | [5] 0.118 | [7] 0.047 | [8] 0.022 | [9] -0.021 | [10] 0.018

U2AF1L5 (UniProt P0DN76)
inactive: [1] 0.042 | [2] -0.032 | [3] -0.389 | [6] -0.19 | [8] 0.014 | [9] -0.209 | [10] -0.067

WDR46 (UniProt O15213)
inactive: [1] -0.159 | [2] 0.099 | [3] 0.15 | [4] 0.175 | [5] 0.066 | [6] 0.192 | [7] 0.154 | [8] 0.242 | [9] 0.033 | [10] -0.382

TXNL4B (UniProt Q9NX01)
inactive: [1] 0.132 | [2] -0.065 | [3] -0.071 | [4] -0.057 | [6] -0.02 | [7] 0.074 | [8] -0.053 | [9] 0.026 | [10] 0.067

TMEM106B (UniProt Q9NUM4)
inactive: [1] 0.056 | [2] 0.029 | [3] 0.043 | [5] 0.043 | [6] -0.092 | [8] 0.085 | [9] 0.026 | [10] -0.027

UBIAD1 (UniProt Q9Y5Z9)
inactive: [1] 0.012 | [2] -0.009 | [3] -0.055 | [4] -0.032 | [6] -0.069 | [7] 0.029 | [8] -0.104 | [9] -0.04 | [10] 0.047

UPF3B (UniProt Q9BZI7)
UniProt Q9BZI7, sequence (Q9BZI7 whole entry, looked up): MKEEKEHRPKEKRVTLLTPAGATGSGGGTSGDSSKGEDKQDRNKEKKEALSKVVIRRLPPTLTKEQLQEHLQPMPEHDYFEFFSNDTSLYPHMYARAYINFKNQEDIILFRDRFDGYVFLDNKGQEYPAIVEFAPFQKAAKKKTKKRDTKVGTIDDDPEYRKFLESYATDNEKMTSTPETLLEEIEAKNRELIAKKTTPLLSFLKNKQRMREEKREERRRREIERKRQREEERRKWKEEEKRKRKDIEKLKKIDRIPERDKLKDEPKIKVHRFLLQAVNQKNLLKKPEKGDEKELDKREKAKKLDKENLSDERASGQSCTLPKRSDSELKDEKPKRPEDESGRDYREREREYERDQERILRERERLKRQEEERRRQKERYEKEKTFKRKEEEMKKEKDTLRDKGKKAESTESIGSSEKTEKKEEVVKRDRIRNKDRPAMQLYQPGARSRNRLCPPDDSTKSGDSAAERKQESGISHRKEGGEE
inactive: [1] -0.099 | [2] 0.158 | [3] 0.265 | [4] 0.27 | [5] 0.057 | [6] -0.02 | [7] 0.19 | [8] 0.394 | [9] -0.002 | [10] -0.183

VARS2, A0A0G2JL52
inactive: [1] 0.012 | [2] 0.014 | [3] -0.03 | [4] 0.064 | [5] -0.074 | [6] -0.177 | [7] 0.025 | [8] -0.014 | [9] 0.003 | [10] 0.082

WARS1 (UniProt G3V277)
inactive: [1] -0.005 | [2] -0.064 | [3] -0.184 | [6] -0.009 | [8] 0.114 | [9] 0.091 | [10] 0.087

UBR2 (UniProt Q8IWV8)
UniProt Q8IWV8, sequence (Q8IWV8 whole entry, looked up): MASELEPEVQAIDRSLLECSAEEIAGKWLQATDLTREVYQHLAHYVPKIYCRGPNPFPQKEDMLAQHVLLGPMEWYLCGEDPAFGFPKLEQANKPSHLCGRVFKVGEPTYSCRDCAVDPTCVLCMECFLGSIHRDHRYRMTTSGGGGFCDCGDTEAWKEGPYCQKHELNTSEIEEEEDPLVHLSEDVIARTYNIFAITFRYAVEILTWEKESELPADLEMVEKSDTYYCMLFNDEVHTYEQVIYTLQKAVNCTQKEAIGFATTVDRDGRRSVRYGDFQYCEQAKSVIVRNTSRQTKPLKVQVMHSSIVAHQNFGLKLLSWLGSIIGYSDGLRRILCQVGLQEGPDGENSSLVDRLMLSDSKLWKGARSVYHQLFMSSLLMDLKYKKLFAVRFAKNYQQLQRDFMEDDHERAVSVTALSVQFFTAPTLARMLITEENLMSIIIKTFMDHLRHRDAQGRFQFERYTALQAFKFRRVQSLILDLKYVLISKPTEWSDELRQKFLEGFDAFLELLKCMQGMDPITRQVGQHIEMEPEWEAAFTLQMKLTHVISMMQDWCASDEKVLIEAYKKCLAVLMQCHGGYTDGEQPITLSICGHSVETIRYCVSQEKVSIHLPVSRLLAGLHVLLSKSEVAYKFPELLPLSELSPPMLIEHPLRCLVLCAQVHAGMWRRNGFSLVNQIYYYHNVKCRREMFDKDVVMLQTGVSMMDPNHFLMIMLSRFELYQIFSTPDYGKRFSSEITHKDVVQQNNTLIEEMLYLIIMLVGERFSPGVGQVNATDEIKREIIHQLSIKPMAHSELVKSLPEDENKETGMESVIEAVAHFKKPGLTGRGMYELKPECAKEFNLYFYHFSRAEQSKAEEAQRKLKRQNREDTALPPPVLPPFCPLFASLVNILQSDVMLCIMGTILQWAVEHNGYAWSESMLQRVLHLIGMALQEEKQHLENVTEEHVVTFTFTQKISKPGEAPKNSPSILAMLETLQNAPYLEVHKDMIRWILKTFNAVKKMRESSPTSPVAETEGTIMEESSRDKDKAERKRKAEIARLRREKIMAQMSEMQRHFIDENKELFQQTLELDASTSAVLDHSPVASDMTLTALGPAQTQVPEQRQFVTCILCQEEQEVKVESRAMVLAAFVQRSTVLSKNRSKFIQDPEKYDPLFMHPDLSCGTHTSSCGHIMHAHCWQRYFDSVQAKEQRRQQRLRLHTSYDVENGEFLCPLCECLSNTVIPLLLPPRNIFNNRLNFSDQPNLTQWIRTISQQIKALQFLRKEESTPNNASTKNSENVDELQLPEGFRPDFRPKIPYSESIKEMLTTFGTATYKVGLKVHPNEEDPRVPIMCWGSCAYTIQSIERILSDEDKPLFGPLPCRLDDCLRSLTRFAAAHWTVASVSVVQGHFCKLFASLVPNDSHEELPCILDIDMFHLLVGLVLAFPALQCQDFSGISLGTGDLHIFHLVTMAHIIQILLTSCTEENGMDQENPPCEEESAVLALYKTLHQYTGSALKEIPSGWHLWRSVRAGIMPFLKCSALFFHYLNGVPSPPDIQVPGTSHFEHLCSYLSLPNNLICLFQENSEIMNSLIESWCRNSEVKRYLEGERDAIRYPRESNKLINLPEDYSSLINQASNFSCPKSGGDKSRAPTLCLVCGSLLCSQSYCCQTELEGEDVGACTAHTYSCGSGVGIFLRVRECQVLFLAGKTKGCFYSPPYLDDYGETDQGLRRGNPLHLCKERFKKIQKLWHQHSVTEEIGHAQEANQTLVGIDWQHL
inactive: [1] 0.002 | [2] -0.102 | [3] -0.11 | [4] 0.029 | [5] -0.086 | [6] -0.058 | [8] 0.137 | [9] -0.01 | [10] 0.076
active: [7] 0.351

U2AF1 isoform 2 (UniProt Q01081)
active: [3] -0.519
inactive: [1] -0.133 | [2] 0.073 | [4] 0 | [5] 0.042 | [6] -0.083 | [7] 0.022 | [8] -0.04 | [9] -0.062 | [10] 0.169

TRIP10 (UniProt Q15642)
inactive: [1] 0.007 | [2] 0.002 | [3] 0.009 | [4] 0.001 | [5] 0 | [6] -0.022 | [7] 0.007 | [8] -0.007 | [9] -0.009 | [10] -0.02

TMEM184C (UniProt Q9NVA4)
inactive: [1] 0.105 | [2] -0.037 | [3] 0.042 | [4] -0.033 | [5] 0.088 | [7] 0.042 | [8] -0.021 | [9] 0.081 | [10] -0.005

TNPO1 (UniProt Q92973)
active: [10] -0.231
inactive: [1] 0.01 | [2] 0.001 | [3] 0.043 | [4] -0.01 | [5] -0.029 | [6] -0.193 | [7] -0.011 | [8] -0.006 | [9] 0.032
